PBM binding z-score data for 17 sequences are collected here from the supplement of paper PMC6555819.

Assay in all cases: PBM binding z-score (relative to random genomic background probes); higher = stronger binding; sequences stand for … in GC…GCGATTGACAGCGTAGAATGAAGG
Assay [1] deals with RARb homodimer (NR concentration 270 nM). The gist of the method: (§1)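 Ligand-free nuclear receptor dimers were bound for 1 h to custom Agilent 4×180K protein-binding microarrays. Detection used antibodies against each partner (one per run). Binding z-scores rest on regression-normalized fluorescence, with random background probes as the reference.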
In assay [2] the test system is RARg:RXRa (NR concentration 270 nM, RXRa partner concentration 90 nM). The gist of the method:
as §1

The subject of assay [3] is RARg homodimer (NR concentration 270 nM). In a few lines: as §1
The test system of assay [4] is RXRa DBDmut IVT, anti-RXR (DBD mutation: RXRa K156A/R161A, NR concentration 90 nM). In a few lines: as §1
The subject of assay [5] is RXRa homodimer (NR concentration 180 nM). The gist of the method: as §1
Assay [6] concerns THRa:RXRa (NR concentration 90 nM, RXRa partner concentration 90 nM). In a few lines:
as §1

Assay [7] concerns THRa homodimer (NR concentration 90 nM). In a few lines: as §1
Assay [8] deals with VDR homodimer (NR concentration 270 nM). In a few lines: as §1

As to CCTACTGGGGCAAGGTCATTGATCAGTCAAAGCA, the PBM binding z-score in assay [1] amounted to 3.3; in assay [2] it was 4.12; in assay [3] it was 3.61; in assay [4], 1.28; in assay [5], 3.54; in assay [6], 3.25. Further, the figures for the PBM binding z-score in assay [7] and in assay [8] were 1.6 and 3.27, respectively.

Consider CCTACTGGGCCAAAGTTCATTGATTCCAATGCTC, for which the PBM binding z-score in assay [1] was determined as 3.34; in assay [2], 3.23; in assay [3], 2.56; in assay [4] it was 2.37; in assay [5], 2.73; in assay [6], 1.44. Also, the PBM binding z-score in assay [7] was determined as 0.0374; in assay [8], 3.96.

With AGAATGAGGTTATACGTAGATCAGGGTAGAAAGT, the PBM binding z-score in assay [1] amounted to 1.33; in assay [2] it was 1.82; in assay [3], 1.34; in assay [4], 1.81; in assay [5], 2.24; in assay [6] it was 2.42. Also, the PBM binding z-score worked out at 0.874 in assay [7] and 1.21 in assay [8].

With CAAACTAGGTCACAGCGGTCAAAGTCCGTGCGTA, the PBM binding z-score in assay [1] is 4.53; in assay [2] it was 5.19; in assay [3], 5.77; in assay [4] it was 1.84; in assay [5] it was 3.87; in assay [6], 3.66. Besides, the PBM binding z-score in assay [7] amounted to 1.74; in assay [8], 2.57.

With TTACCAATGTGAGCTGAGGTCGTTGATCCAACTC, the PBM binding z-score in assay [1] was 0.861; in assay [2], 0.247; in assay [3] it was -0.299; in assay [4], 0.122; in assay [5] it was 0.752; in assay [6] it was 3.25. Also, the results for the PBM binding z-score in assay [7] and in assay [8] were 1.54 and 2.7, respectively.

Consider TAGCCTAGGTCATATCGGGCCAGTATACGCTATA, for which the PBM binding z-score in assay [1] came out at 2.44; in assay [2], 3.33; in assay [3], 3.95; in assay [4] it was 1.17; in assay [5], 2.49; in assay [6] it was 4.54. In addition, the values for the PBM binding z-score in assay [7] and in assay [8] were 0.783 and 0.939, respectively.

On to TCTTGTAGATCAACATGAGGTTAAGAAAGATCGA, for which the PBM binding z-score in assay [1] was 0.695; in assay [2], 1.12; in assay [3], 0.455; in assay [4], 0.475; in assay [5], 1.27; in assay [6], 2.18. Besides, the figures for the PBM binding z-score in assay [7] and in assay [8] were 0.657 and 0.413, respectively.

Turning to ATCTCTAGGTAAGACTCAGTTGAGTGAAGAACGC, the PBM binding z-score is -0.154 in assay [1]; 0.15 in assay [2]; 0.0573 in assay [3]; 0.17 in assay [4]; -0.0983 in assay [5]; 0.492 in assay [6]. Also, the PBM binding z-score came to 0.309 in assay [7] and 0.119 in assay [8].

As for CGAACTAGGCCAGAACAGGACAGTGAAGGATGAT, the PBM binding z-score in assay [1] turned out to be 0.156; in assay [2] it was 0.158; in assay [3] it was 0.409; in assay [4], 0.019; in assay [5] it was 0.291; in assay [6] it was 0.634. The figures for the PBM binding z-score in assay [7] and in assay [8] were -0.576 and -0.245, respectively.

CCTTACGGGTCAAGTTTATAGCACGGGTGGTACG: the PBM binding z-score in assay [1] worked out at 3.32; in assay [2], 5.13; in assay [3], 4.78; in assay [4] it was 2.07; in assay [5], 5.03; in assay [6], 2.56. Also, the PBM binding z-score in assay [7] was 0.164; in assay [8], 3.09.

Consider CCTTACGGGTCACTGACAGGTTATCGCATTTGGA, for which the PBM binding z-score in assay [1] was found to be 3.3; in assay [2], 5.91; in assay [3], 4.66; in assay [4] it was 1.9; in assay [5] it was 5.05; in assay [6] it was 3.02. Also, the figures for the PBM binding z-score in assay [7] and in assay [8] were 0.17 and 0.982, respectively.

Consider CCTACTGTGCCATCAGGTCATTGATATCAACGTT, for which the PBM binding z-score in assay [1] stood at 2.98; in assay [2] it was 2.18; in assay [3], 1.93; in assay [4], 1.69; in assay [5] it was 1.53; in assay [6] it was 3.64. For the same sequence, the PBM binding z-score in assay [7] is 3.95; in assay [8], 2.39.

Regarding ATCGAGAGGTCGAAGGTGAGTATACCCACCCGAA, the PBM binding z-score in assay [1] stood at 1.46; in assay [2] it was 3.28; in assay [3], 2.62; in assay [4], 1.02; in assay [5], 4.3; in assay [6] it was 1.82. Besides, the PBM binding z-score in assay [7] was -0.366; in assay [8], 0.783.

On to TCATATAGGTAACAGGTGAAAGTCGGTGTGGTAA, for which the PBM binding z-score came out at 1.03 in assay [1]; 0.519 in assay [2]; 0.556 in assay [3]; 1.41 in assay [4]; 1.11 in assay [5]; 0.822 in assay [6]. The PBM binding z-score in assay [7] was 0.292; in assay [8] it was 0.21.

Take CCTCGGAGGACAACATGAGGTCAGAGCTGCCAGA: the PBM binding z-score in assay [1] was 3.88; in assay [2], 3.49; in assay [3], 3.52; in assay [4], 1.15; in assay [5], 2.13; in assay [6], 4.08. Further, the PBM binding z-score in assay [7] came out at 3.51; in assay [8], 2.43.

As for ATCTAAAGGTCGACGAGGTGAGTATACACCGTTT, the PBM binding z-score in assay [1] came to 3.05; in assay [2] it was 4.38; in assay [3] it was 4.38; in assay [4], 1.52; in assay [5], 4.1; in assay [6], 3.82. Moreover, the values for the PBM binding z-score in assay [7] and in assay [8] were 0.836 and 1.29, respectively.

Take CCTAGTAGGCCAATCTGGGTCACTCAAGGCTTGA: the PBM binding z-score in assay [1] is 2.52; in assay [2], 1.43; in assay [3], 1.67; in assay [4], -0.0412; in assay [5], 0.813; in assay [6] it was 3.89. For the same sequence, the results for the PBM binding z-score in assay [7] and in assay [8] were 0.525 and -0.107, respectively.
